ASK1 inh – inhibitors of human ASK1 kinase | inhibition, % at 7.44 µM | AID 1159602 | Q99683 | AlphaScreen MKK6 phosphorylation by ASK1, luminescence | hit rate 0.99% among 22,000; in the data active means inhibition above about 35%;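 further: 0% = median of compound wells and 100% = no enzyme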
Target sequence (Q99683 whole entry, looked up): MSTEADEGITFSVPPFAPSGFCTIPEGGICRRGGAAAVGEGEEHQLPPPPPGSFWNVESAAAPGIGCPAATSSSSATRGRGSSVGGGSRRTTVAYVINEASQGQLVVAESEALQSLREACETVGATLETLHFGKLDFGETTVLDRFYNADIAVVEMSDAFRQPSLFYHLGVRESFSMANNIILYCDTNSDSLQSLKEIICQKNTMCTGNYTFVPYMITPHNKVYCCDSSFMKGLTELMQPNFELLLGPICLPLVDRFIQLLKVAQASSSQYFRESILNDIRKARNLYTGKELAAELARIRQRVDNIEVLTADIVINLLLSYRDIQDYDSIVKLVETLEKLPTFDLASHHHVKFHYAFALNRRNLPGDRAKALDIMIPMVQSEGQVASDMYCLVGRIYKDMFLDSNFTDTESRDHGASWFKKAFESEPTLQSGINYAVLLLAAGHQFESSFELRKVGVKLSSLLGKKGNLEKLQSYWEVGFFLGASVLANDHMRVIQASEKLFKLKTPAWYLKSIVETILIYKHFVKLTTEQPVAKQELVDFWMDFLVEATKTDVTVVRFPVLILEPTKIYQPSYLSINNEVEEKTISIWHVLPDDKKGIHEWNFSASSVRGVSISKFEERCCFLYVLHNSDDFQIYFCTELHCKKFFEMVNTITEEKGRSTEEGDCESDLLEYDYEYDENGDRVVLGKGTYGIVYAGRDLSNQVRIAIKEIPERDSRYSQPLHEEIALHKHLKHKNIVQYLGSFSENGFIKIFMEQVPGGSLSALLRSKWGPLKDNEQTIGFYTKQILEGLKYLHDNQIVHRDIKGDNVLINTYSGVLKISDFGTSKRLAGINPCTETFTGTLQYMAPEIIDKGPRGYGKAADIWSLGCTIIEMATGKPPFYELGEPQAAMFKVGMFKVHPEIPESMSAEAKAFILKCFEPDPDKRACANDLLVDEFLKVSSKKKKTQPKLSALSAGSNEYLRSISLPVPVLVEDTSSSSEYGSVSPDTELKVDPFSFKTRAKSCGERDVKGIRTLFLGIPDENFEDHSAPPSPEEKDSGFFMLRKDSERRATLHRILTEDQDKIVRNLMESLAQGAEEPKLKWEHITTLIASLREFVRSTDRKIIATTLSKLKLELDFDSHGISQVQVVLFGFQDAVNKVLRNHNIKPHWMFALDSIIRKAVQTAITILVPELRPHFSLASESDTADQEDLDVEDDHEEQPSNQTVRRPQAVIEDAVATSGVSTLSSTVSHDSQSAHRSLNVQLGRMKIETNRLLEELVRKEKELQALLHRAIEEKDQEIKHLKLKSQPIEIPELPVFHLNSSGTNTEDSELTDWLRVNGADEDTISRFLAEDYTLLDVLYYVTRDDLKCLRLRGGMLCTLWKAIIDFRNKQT
ULK1 inh – human ULK1 kinase inhibition, primary screen. O75385. AlphaScreen Atg13 phosphorylation by ULK1, luminescence. inhibition, % at 5.96 µM. hit rate 1.9% among 30,000. AID 1259251; in the data active means inhibition above about 43%;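 further: 0% = median of compound wells and 100% = no enzyme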
Active calls of the source: *; . = not tested or not shown. Shown are actives, neighbours in structure and some others; about 2.5% of the full set was active somewhere.

SMILES	ASK1 inh	ULK1 inh
CC(=O)Nc1ccc(Nc2nc(-c3ccc(N4CCOCC4)nc3)nc3nc[nH]c23)cc1	10.2	-11.3
COc1ccc(CCNc2ccnc(NC3CCN(Cc4ccccc4)CC3)n2)cc1	-3.6	-11.3
N#Cc1cc(-c2ccnc(Nc3ccc(N4CCNCC4)cc3)n2)cc(N2CCOCC2)c1	34.0	92.7*
c1ccc2[nH]c(CNc3nc(Nc4ccncc4)nc4c3ncn4-c3ccsc3)nc2c1	18.2	48.9*
O=C(NCCN1CCOCC1)c1cccc(-n2ncc3cc(Nc4ccccc4)c(N4CCOCC4)cc32)c1	-28.6	65.3*
Cn1nccc1Nc1ncc(C(=O)Nc2ccc(N3CCOCC3)cc2)s1	-9.3	-8.9
COc1cc(Nc2nc(NCCCN3CCCC3=O)c3[nH]cnc3n2)cc(OC)c1OC	-32.5	74.3*
CC(=O)Nc1ccc(Nc2nc(N3CCN(Cc4ccc5c(c4)OCO5)CC3)nc3c2ncn3-c2ccsc2)cc1	13.9	-2.9
Cn1cnnc1-c1ccc(Nc2nccc(-c3cncc(N4CCOCC4)c3)n2)cc1	6.6	58.3*
CC(=O)c1cccc(-c2cc(N)nc(N)n2)c1	3.3	-4.8
CC(C)n1c(Nc2ccccc2)nc2c(NC3CCN(Cc4ccccc4)CC3)ncnc21	-11.7	-7.0
COc1ccc(Nc2nccc(-c3cncc(N4CCOCC4)c3)n2)cc1OC	20.6	47.0*
CC(C)n1cnc2c(NCCO)nc(Nc3cccc(N(C)C)c3)nc21	13.2	20.1
Cn1nccc1Nc1cccc(C(=O)Nc2ccc(N3CCOCC3)cc2)n1	-28.2	44.6*
c1ccc(-n2cnc3c(Nc4ccc(N5CCOCC5)cc4)nc(Nc4ccc(-n5ccnc5)cc4)nc32)cc1	-4.6	17.3
CNC(=O)c1ccnc(Nc2cc(Nc3ccccc3C(=O)NC)c(C(F)(F)F)cn2)c1	-6.2	86.8*
CN(C)C(=O)C(=O)c1c[nH]c2ccc(Nc3cc(Nc4ccccn4)c(C(F)(F)F)cn3)cc12	18.8	45.4*
CC(C)n1c(-c2cccs2)nc2c(NCCO)ncnc21	1.5	7.5
Cc1cnc(Nc2ccccc2)nc1NCc1cccc(C(F)(F)F)c1	0.6	-21.0
COc1cc(NC(=O)c2cnc(-c3ccc(N4CCOCC4)nc3)s2)cc(OC)c1OC	1.4	-10.8
N[C@@H](Cc1ccccc1)c1nc2ccc(-c3cn[nH]c3)cc2c(=O)[nH]1	12.4	33.1
c1ccc(Nc2nc(Nc3ccc(-n4ccnc4)cc3)nc3nc[nH]c23)cc1	-9.0	23.5
Cc1cc(NC2CC2)nc(Nc2cccc(N(C)C)c2)n1	18.8	-5.8
CC(C)n1c(-c2csc3ccccc23)nc2c(NCc3cccc(C(F)(F)F)c3)ncnc21	0.3	-7.8
CCN(CC)c1nc(NCc2nc3ccccc3[nH]2)nc(NC2CCC(O)CC2)n1 (stereo unspecified)	18.3	-4.7
SMILES	ASK1 inh	ULK1 inh
O=C(Nc1ccc2[nH]ncc2c1)C1CCNC1 (stereo unspecified)	-9.1	12.1
c1ccc(Oc2nc(NC3CC3)c3ncn(-c4ccsc4)c3n2)cc1	-17.6	7.7
Cc1ncn(-c2ccc(Nc3ncc4cccc(-c5cccc(F)c5)c4n3)cc2)n1	-7.1	0.9
COc1cc(NC(C)CCCN)c2ncccc2c1 (stereo unspecified)	.	64.3*
Cc1cnc(Nc2ccc3ncccc3c2)nc1NCCCN1CCCC1=O	-12.9	69.5*
C=CCNc1cc(=O)n(C)c(=O)n1Cc1cc(C)cc(C)c1	.	-3.3
O=C(Cc1cn(-c2ccc(NCCCN3CCCC3=O)nn2)c2ccccc12)Nc1ccc(N2CCOCC2)cc1	-0.7	47.3*
COc1cc2c(cnn2-c2cccc(C(=O)NCCN3CCOCC3)c2)cc1Nc1ccccc1	-2.8	-18.1
CCCNC(=O)c1ccc2nc(N3CCN(c4ccccn4)CC3)sc2c1	-32.8	16.4
CNC(=O)c1ccccc1Nc1cc(Nc2ccc(N3CCOCC3)cc2OC)ncc1C	-2.9	18.4
O=C(NC1CCN(Cc2ccccc2)CC1)c1ccnc(NCc2ccc3c(c2)OCO3)c1	-13.7	-2.9
c1ccc(OCCNc2nc(Nc3ccc(N4CCOCC4)cc3)nc3nc[nH]c23)cc1	26.3	69.0*
Cc1cc(Nc2ccc(N3CCOCC3)cc2)nc(N2CCN(Cc3ccc4c(c3)OCO4)CC2)n1	42.5*	0.2
FC(F)(F)c1ccc(Cn2cnc3c(Nc4ccc5c(c4)OCO5)nc(Nc4ccc(C(F)(F)F)cc4)nc32)cc1	13.1	-8.2
COc1cc(Nc2nc(Nc3nccc4ccccc34)nc3nc[nH]c23)cc(OC)c1OC	-8.3	1.3
O=C(Nc1ccc2[nH]ncc2c1)C1CCNCC1	-2.0	55.9*
FC(F)(F)c1ccc(Cn2cnc3c(NCc4cccc(C(F)(F)F)c4)nc(N4CCN(Cc5ccc6c(c5)OCO6)CC4)nc32)cc1	28.7	15.4
Cc1cc(N)nc(N2CCC(N3CCOCC3)CC2)n1	9.5	48.9*
NC(=O)c1ccc(-c2cc(NCc3cccnc3)nc(N)n2)cc1	1.8	24.1
N#Cc1cc(-c2ccnc(Nc3ccc(-c4ccccn4)cc3)n2)cc(N2CCOCC2)c1	20.7	4.0
CNC(=O)c1ccccc1Nc1cc(Nc2cccc(C)n2)ncc1C(F)(F)F	-0.9	89.5*
c1cncc(CNc2nc(NCc3ccc4c(c3)OCO4)nc3c2ncn3-c2ccsc2)c1	-19.1	9.6

High-throughput results deposited in PubChem by The Scripps Research Institute Molecular Screening Center.
